HPGD block = inhibitors of human 15-hydroxyprostaglandin dehydrogenase (HPGD) | P15428 | purified HPGD, NADH fluorescence kinetic, PGE2 substrate | Potency, µM, without a hit: at the highest dose activity change, negative = inhibition, actives largely listed as inhibitors | 150,000 compounds, 4.3% hits; further: potency means the concentration at half of the fitted maximal effect
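20 nM HPGD preincubated 15 min at room temperature with compound in 50 mM Tris-HCl pH 8, 0.01% Tween 20. Started with 1 mM NAD+ and 30 uM prostaglandin E2; NADH fluorescence (360/450 nm) read 5 times over 30-s intervals, last minus first.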
ALDH1A1 block = blocks purified human ALDH1A1 activity. Purified ALDH1A1, NADH fluorescence, propionaldehyde substrate. Potency, µM (titrated, usually from 75.3 µM), for inactives: at the top dose activity, negative = inhibition, hits mostly inhibitors. 220,000 compounds, 7.3% hits. AID 1030;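 further: potency means the concentration at half of the fitted maximal effect; plate controls were no enzyme wells and a reference inhibitor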
Target sequence (P00352 whole entry, looked up): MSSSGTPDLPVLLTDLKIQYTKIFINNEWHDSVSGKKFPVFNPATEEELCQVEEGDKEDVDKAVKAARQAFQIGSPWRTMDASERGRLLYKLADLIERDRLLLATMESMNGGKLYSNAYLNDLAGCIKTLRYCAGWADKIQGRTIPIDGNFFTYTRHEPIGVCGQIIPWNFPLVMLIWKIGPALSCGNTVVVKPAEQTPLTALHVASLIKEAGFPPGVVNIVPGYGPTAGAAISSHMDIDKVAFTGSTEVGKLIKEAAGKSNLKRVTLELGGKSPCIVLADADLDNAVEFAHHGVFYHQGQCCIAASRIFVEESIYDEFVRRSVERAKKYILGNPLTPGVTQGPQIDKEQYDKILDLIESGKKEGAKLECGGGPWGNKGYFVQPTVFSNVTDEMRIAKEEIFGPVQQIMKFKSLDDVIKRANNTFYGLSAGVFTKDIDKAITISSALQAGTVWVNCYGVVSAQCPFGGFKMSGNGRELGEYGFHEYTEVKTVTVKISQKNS
PNC assembly inh = inhibitors of perinucleolar compartment assembly. PC3M PTB-GFP, PNC prevalence imaging, 16 h; stronger effect = lower value. 140,000 compounds, 3.1% hits. activity change (PNC), negative = inhibition, % at 10 µM;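 active means readout at or below -70, meaning at least 70% loss of cells showing the perinucleolar compartment, a nuclear body marking cancer cells; inconclusive means readout between -30 and a set limit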;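 further: plate controls were DMSO wells for no effect and camptothecin positive control wells for full effect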
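PC3M cells stably expressing PTB-GFP, 750–1000 cells/well, treated 16 h at 37 °C with compound (23 nl of library stock), in duplicate. After paraformaldehyde fixation and Hoechst stain, imaged at 20x; PNC prevalence scored by image analysis.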
Numbers without * were called inactive; ? = inconclusive; . = not tested or not shown; [ ] = another dose, or the depositor's remark. In the library only some 11% were active in any assay of this set; here they are far more common. Unless noted, the call rests on the fitted dose curve; in most records, active means well fitted inhibition curve with a large enough effect (not every such curve was filed as active); inconclusive means small, poorly fitted or top-dose-only effect, or another doubt; inactive means no such curve, though single readings can be large or run the other way. Unless noted, on the % scale 0 is the no-effect control and ±100 the full control effect.

SMILES	HPGD block	ALDH1A1 block	PNC assembly inh
NC(=O)CSc1cn(Cc2ccccc2)c2ccccc12	.	7.9µM*	.
CCOC(=O)CSC1=NC(=O)/C(=C\c2ccc(Cl)cc2)S1	2.2µM*	20µM*	-19
O=C(c1ccco1)N1CCC2(CCCN(c3cccc(-c4ccccc4)c3)C2)CC1	-7%	25µM*	.
C=C1C(N)CC2CC1C2(C)C (stereo unspecified)	-5%	-2%	.
O=C(CNC(=O)c1ccc(F)cc1)N/N=C/c1cc(Br)ccc1OCc1ccccc1	-11%	2%	19
O=C(COC(=O)C1(c2ccccc2F)CCCC1)N1CCN(C(=O)c2ccco2)CC1	-5%	4%	1
O=C(NCc1ccccc1)c1ccccc1Br	.	6%	.
Cc1ccc(NC(=O)C(C)OC(=O)c2ccc(NS(=O)(=O)c3ccc(F)c(F)c3)cc2)cc1 (stereo unspecified)	-6%	6%	-27
O=C(CNc1cc(S(=O)(=O)N2CCOCC2)ccc1N1CCCC1)NCc1ccco1	.	-14%	.
CC(=O)C[C@H](O)[C@@H](NC(=O)OC(C)(C)C)C(C)C	.	-5%[13.5 µM]	.
COc1cnc(-c2ccccn2)nc1Sc1ccc(Cl)cc1	-3%	-15%	5
CCOC(=O)C1=C(CC)Nc2ccccc2N=C1NC(=O)Nc1ccc(Cl)c(Cl)c1	-7%	2%	46
O=C(O)c1cccc(N2C(=O)C3CC=CCC3C2=O)c1 (stereo unspecified)	-13%	-1%	-100*
O=C(Nc1ccc(F)c([N+](=O)[O-])c1)C(=O)c1c(O)[nH]c2ccccc12	.	13µM*	.
Cc1ccc2c(c1C)OC(=O)CC2(C)C	?	?	-16
Cc1cc(Br)ccc1SCC(=O)OCC(=O)NC1CCCC1	.	-8%	.
Cc1cc(C)nc(SCC(=O)NN=C2CCCC2)n1	.	-15%	.
Cc1cc(C)nc(SCc2cc(=O)c(OC(=O)c3cccc([N+](=O)[O-])c3)co2)n1	-4%	0.056µM*	-5
O=C(c1cccc(-c2ccc(O)cc2)c1)N1CCOCC1	16µM*	-5%	18
CC(=O)C1=C(C)NC(SCC(N)=O)=C(C#N)C1c1ccco1 (stereo unspecified)	.	-12%	.
Cc1ccc(-n2c(SCC(=O)NCc3ccco3)nc3nc4c(cc3c2=O)COC(C)(C)C4)cc1	.	0.79µM*	10
Oc1ccc(Cc2nccc3cc(O)c(O)cc23)cc1O	-10%	-8%[13.5 µM]	.
CCCc1cc(C(=O)Nc2sc3c(c2C#N)CCC3)no1	28µM*	11µM*	40
C=C(C)C(=O)OC1(C(F)(F)F)Oc2cc(C)ccc2NC1=O (stereo unspecified)	-9%	2%	-10
Cc1ccc(CNC(=O)COC(=O)CCC(=O)c2cccs2)cc1	.	6%	.
SMILES	HPGD block	ALDH1A1 block	PNC assembly inh
CC(OC(=O)c1ccc(Cl)c(S(=O)(=O)N2CCc3ccccc32)c1)C(=O)Nc1ncc(Cl)cc1Cl (stereo unspecified)	-15%	25µM*	?
Cc1ccc(-c2nnc(Oc3ccc(NC(=O)c4ccccc4)cc3)c3ccccc23)cc1	-11%	15%	-28
O=C(COC(=O)c1cccc(S(=O)(=O)N2CCc3ccccc32)c1)Nc1ncc(Cl)cc1Cl	-8%	-4%	?
COc1cc(C(C)=O)ccc1COc1ccc(C(=O)OCC(N)=O)cc1OC	-20%	9%	-13
O=c1c2ccccc2nc(/C=C/c2ccc([N+](=O)[O-])cc2)n1CCCO	-12%	?	?
Cc1ccc(N(C(=O)CCC(=O)Nc2cc(C)on2)C(C(=O)NC2CCCC2)c2ccccc2)cc1 (stereo unspecified)	.	20%	.
COc1ccc(OC)c(Nc2nc3nonc3nc2N2CCCC(C)C2)c1 (stereo unspecified)	-26%	6%	181
CCOc1ccc(N2CC(C(=O)Nc3c(C)n(C)n(-c4ccccc4)c3=O)CC2=O)cc1 (stereo unspecified)	.	-6%	.
O=C(COc1ccc(Nc2ccccc2)cc1)OCC(=O)N1CCCCC1	.	-9%	.
C=CCn1c(SC(C)C(N)=O)nc2sc(CC)cc2c1=O (stereo unspecified)	.	8.9µM*	.
CC1(C)C(=O)OC(c2cccn2-c2ccc([N+](=O)[O-])cc2)C(C)(C)C1=O (stereo unspecified)	-6%	0%	19
O=C(Nc1nnc(C2CC2)s1)C1Cc2ccccc2CN1S(=O)(=O)c1ccccc1F (stereo unspecified)	5%	-1%	-16
CC1(C(=O)CSc2nc3ccccc3[nH]2)CCC(=O)O1 (stereo unspecified)	-10%	-1%	-100*
O=C(c1ccco1)N1c2ccccc2Sc2ccccc21	-20%	?	218
O=C(NCc1cccnc1)C1CC(=O)N(CCc2ccccc2)C1 (stereo unspecified)	-8%	-4%	?
CCC(C(=O)c1ccc2ncccc2c1)c1ccccc1 (stereo unspecified)	-16%	-17%	53
O=C(COc1ccccc1)NCc1ccccc1	28µM*	-12%	-26

High-throughput results as filed in PubChem.
